According to PubChem BioAssay:
Calls of active or inactive are those of the source. Unless noted, no rule for the calls is given here.

What was measured:
[1] = system: Wnt5a (protein binding on small-molecule microarray); test: small molecules binding Wnt5a protein – biophysical, small-molecule microarray, 635/667 nm fluorescence, primary screen (AID 1142); conditions: 635 nm fluorescence, higher = more signal;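 also: fluorescence read at 667 nm with signal to noise per printed feature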
[2] = ATP-based viability of Huh7 replicon cells – cell-based, CellTiter-Glo luminescence, basal, 48 h, cytotoxicity control for HCV replication inhibitor project, primary screen (AID 1143); conditions: higher = more signal, called active from +8 up or from −8 down;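 also: Huh7 hepatoma cells carrying a hepatitis C replication reporter with no stimulus; test concentration not given here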
[3] = Pseudomonas biofilm growth suppression – PAO1 strain, BacTiter-Glo luminescence, LB-PBS, primary screen (AID 1144); conditions: P. aeruginosa PAO1 biofilm, 12 h, higher = more signal
[4] = basal CRE-LacZ reporter activity in PC12 – cell-based, unstimulated, primary screen (AID 1145); conditions: no forskolin, luminescence, 4.5 h, higher = more signal, called active from +8 up or from −8 down
[5] = forskolin-driven CRE-LacZ activity in PC12 – cell-based, CRE-LacZ reporter, forskolin-stimulated, primary screen (AID 1146); conditions: luminescence, 4.5 h, higher = more signal, called active from +8 up or from −8 down;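 also: PC12 cells with 6xCRE LacZ reporter stimulated by forskolin 10 µM; beta-galactosidase reporter signal reflecting CREB driven transcription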
[6] = target: Streptavidin (Streptomyces avidinii) (UniProt P22629); test: compounds binding control protein streptavidin – biophysical, small-molecule microarray, 635/667 nm fluorescence, artefact control for SMM compound annotation, primary screen (AID 1147); conditions: higher = more signal;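 also: signal reflects streptavidin binding to arrayed compounds as a control protein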
Chain of Streptavidin (Streptomyces avidinii) (P22629 whole entry, looked up): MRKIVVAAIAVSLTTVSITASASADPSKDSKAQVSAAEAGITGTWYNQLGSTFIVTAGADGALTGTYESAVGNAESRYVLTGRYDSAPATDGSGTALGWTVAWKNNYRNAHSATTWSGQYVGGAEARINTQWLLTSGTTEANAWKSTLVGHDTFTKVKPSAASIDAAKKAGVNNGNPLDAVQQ

[7] = probe aInhba binding on compound microarray – biochemical, small-molecule microarray, 635/667 nm fluorescence, primary screen (AID 1148); conditions: higher = more signal;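 also: score merges 667nm spot fluorescence with signal-to-noise for antibody binding to printed compounds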
[8] = target: Torsin-1A (Homo sapiens) (UniProt O14656); test: TOR1A wild-type binding on microarray – cell lysate, small-molecule microarray, lysate, 635/667 nm, primary screen (AID 1149); conditions: COS7 hTOR1A-WT lysate, 635 nm fluorescence, higher = more signal
Chain of Torsin-1A (Homo sapiens) (O14656 whole entry, looked up): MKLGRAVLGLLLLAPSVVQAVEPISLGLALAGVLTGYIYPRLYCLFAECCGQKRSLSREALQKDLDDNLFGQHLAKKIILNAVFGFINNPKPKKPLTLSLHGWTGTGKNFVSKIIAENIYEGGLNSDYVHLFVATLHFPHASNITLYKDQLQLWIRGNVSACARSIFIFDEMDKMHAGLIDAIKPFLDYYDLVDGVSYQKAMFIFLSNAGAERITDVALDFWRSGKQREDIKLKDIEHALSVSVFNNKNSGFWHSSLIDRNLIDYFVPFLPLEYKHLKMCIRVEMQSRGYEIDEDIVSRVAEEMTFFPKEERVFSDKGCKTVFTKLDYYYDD

[9] = target: Torsin-1A (Homo sapiens) (UniProt O14656); test: torsin A mutant lysate binding on microarrays – cell lysate, small-molecule microarray, COS7 lysate, 635/667 nm fluorescence, primary screen (AID 1150); conditions: COS7 hTOR1A mutant lysate, 635 nm fluorescence, higher = more signal;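 also: score pools 667 nm emission and signal to noise measuring lysate protein binding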
[10] = system: Sonic hedgehog protein (Shh); test: Sonic hedgehog microarray binding compounds – biochemical, small-molecule microarray, 635/667 nm fluorescence, primary screen (AID 1151); conditions: 635 nm fluorescence, higher = more signal;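 also: Shh protein binding to compounds spotted on small-molecule microarray slides; score combines spot fluorescence intensity with signal-to-noise across triplicate slides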
[11] = optical density shifts of acrAB sulA E. coli – strain DRC41, OD650, 48 h, E. coli filamentation inducer project, primary screen (AID 1152); conditions: higher = more signal, called active from +8 up or from −8 down;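 also: E. coli MC1000 strain DRC41 lacking acrAB efflux pump and sulA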
[12] = probe aLefty1 binding on compound microarray – biochemical, small-molecule microarray, 635/667 nm fluorescence, primary screen (AID 1153); conditions: higher = more signal;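 also: score merges spot fluorescence with signal-to-noise ratio from the scanned slide images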
[13] = plasmodial surface anion channel blockers, osmotic lysis – cell-based, P. falciparum Indochina, OD700, 1 h, primary screen (AID 1154); conditions: P. falciparum Indochina infected RBC osmotic lysis, higher = more signal, called active from +8 up or from −8 down
[14] = plasmodial surface anion channel blockers, osmotic lysis – cell-based, P. falciparum Indochina, OD700, 2 h, primary screen (AID 1155);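 also: lysis reports solute entry through the parasite surface anion channel PSAC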; conditions: P. falciparum Indochina infected erythrocytes, higher = more signal, called active from +8 up or from −8 down
[15] = changes in parasitized red cell lysis, either direction – P. falciparum Indochina, OD700, 3 h, PSAC antagonist project, primary screen (AID 1156); conditions: P. falciparum-infected erythrocytes, osmotic lysis, higher = more signal, called active from +8 up or from −8 down
[16] = plasmodial surface anion channel blockers, osmotic lysis – cell-based, P. falciparum Indochina, OD700, 18 h, primary screen (AID 1157); conditions: P. falciparum Indochina infected erythrocytes, osmotic lysis OD700, 18 h; higher = more signal, called active from +8 up or from −8 down
[17] = S6 kinase pathway phospho-S6 level changes – cell-based, A549, cytoblot, luminescence, serum-stimulated, primary screen (AID 1158); conditions: 5 h, higher = more signal;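 also: serum-stimulated A549 lung adenocarcinoma cells; signal is phosphorylated S6 detected by cytoblot immunostaining with HRP secondary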
[18] = target: NADPH oxidase 2 (Homo sapiens) (UniProt P04839); test: compounds shifting NOX2 Amplex Red fluorescence – cell-based, HEK293-NOX2, PMA-stimulated, NOX inhibitor project, primary screen (AID 1159); conditions: 45 min, higher = more signal, called active from +8 up or from −8 down; also: test concentration not given here
Chain of NADPH oxidase 2 (Homo sapiens) (P04839 whole entry, looked up): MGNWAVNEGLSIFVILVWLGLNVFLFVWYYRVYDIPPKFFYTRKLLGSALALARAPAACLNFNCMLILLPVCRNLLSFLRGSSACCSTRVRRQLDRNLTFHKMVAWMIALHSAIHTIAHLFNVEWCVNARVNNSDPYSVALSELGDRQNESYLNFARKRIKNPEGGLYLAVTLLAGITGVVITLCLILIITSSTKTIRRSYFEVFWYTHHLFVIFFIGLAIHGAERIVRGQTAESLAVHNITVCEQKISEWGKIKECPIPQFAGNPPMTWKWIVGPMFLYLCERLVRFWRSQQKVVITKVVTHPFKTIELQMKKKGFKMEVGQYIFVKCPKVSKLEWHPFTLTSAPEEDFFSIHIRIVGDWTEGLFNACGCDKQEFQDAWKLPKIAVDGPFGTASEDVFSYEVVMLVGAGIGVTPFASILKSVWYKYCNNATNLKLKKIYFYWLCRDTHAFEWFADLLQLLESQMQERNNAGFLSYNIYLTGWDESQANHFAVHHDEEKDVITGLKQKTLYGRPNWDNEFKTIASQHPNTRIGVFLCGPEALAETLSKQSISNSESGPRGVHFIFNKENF

[19] = target: NADPH oxidase 4 (Homo sapiens) (UniProt Q9NPH5); test: compounds shifting NOX4 Amplex Red fluorescence – cell-based, HEK293-NOX4, tetracycline-induced, NOX inhibitor project, primary screen (AID 1160); conditions: HEK293-NOX4, Amplex Red H2O2 fluorescence, 45 min; higher = more signal, called active from +8 up or from −8 down
Chain of NADPH oxidase 4 (Homo sapiens) (Q9NPH5 whole entry, looked up): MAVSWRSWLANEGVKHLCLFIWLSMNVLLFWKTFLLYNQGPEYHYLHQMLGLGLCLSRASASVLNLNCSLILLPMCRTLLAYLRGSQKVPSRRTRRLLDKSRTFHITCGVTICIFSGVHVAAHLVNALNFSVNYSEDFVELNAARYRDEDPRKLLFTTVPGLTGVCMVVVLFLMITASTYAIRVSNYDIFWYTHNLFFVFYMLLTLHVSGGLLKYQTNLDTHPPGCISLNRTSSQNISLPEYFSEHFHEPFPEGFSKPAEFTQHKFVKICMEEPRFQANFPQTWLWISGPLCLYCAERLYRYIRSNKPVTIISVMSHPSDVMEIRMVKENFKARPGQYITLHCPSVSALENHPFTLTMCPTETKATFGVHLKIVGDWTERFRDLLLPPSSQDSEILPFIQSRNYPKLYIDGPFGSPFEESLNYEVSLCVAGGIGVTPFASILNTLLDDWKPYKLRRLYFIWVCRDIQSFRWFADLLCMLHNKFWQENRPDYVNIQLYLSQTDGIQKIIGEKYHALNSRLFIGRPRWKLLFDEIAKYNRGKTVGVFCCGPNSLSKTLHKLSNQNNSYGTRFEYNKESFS

[20] = target: NADPH oxidase 5 (Homo sapiens) (UniProt Q96PH1); test: compounds shifting NOX5 Amplex Red fluorescence – cell-based, HEK293-NOX5, NOX inhibitor project, primary screen (AID 1161); conditions: HEK293-NOX5, ionomycin, 45 min, higher = more signal
Chain of NADPH oxidase 5 (Homo sapiens) (Q96PH1 whole entry, looked up): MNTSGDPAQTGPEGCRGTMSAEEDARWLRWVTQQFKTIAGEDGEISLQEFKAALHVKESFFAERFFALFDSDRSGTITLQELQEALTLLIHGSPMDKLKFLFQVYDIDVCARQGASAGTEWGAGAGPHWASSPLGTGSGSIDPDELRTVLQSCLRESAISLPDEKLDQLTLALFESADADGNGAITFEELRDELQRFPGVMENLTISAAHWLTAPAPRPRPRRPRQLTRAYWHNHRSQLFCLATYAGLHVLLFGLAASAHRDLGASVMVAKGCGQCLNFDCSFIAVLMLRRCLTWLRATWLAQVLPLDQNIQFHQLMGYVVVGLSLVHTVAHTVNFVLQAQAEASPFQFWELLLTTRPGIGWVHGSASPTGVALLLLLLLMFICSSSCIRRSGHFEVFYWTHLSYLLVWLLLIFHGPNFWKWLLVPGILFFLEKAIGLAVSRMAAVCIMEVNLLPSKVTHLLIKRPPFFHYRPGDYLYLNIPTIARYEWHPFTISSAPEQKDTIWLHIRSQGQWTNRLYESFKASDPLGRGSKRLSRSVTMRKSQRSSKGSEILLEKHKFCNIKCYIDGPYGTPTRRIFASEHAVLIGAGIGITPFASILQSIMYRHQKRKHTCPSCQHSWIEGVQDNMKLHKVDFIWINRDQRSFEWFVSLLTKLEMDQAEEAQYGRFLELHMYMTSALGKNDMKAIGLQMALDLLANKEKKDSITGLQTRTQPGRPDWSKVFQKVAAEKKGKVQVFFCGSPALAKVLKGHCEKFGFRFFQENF

Structure (SMILES)	composite z-score [1]	z-score [2]	z-score [3]	z-score [4]	z-score [5]	composite z-score [6]	composite z-score [7]	composite z-score [8]	composite z-score [9]	composite z-score [10]	z-score [11]	composite z-score [12]	z-score [13]	z-score [14]	z-score [15]	z-score [16]	z-score [17]	z-score [18]	z-score [19]	z-score [20]
CN1C(=O)C2C=CC(C(O)c3ccc(I)cc3)N(Nc3ccccc3)C2C1=O (stereo not given)	0.377	0.134 (inactive)	-0.507 (inactive)	1.77 (inactive)	1.34 (inactive)	1.76	-0.0209	0.338	0.696	-0.0996	-1.97 (inactive)	0.195	1.9 (inactive)	1.27 (inactive)	1.04 (inactive)	1.12 (inactive)	-0.919	-0.874 (inactive)	-5.01 (inactive)	-4.14
C=C(/C(=C/C[C@@H](OC(C)=O)c1ccc(CO)o1)c1cc(C(=O)OC)ccc1OC)C(C)C	0.201	-0.143 (inactive)	-0.0434 (inactive)	0.247 (inactive)	2.78 (inactive)	-0.446	0.148	0.431	0.549	1.07	0.225 (inactive)	-0.0536	4.3 (inactive)	0.758 (inactive)	1.35 (inactive)	0.479 (inactive)	-0.0642	-0.169 (inactive)	-0.673 (inactive)	-0.988
C=C(CCCC)/C(=C/C[C@H](OC(C)=O)c1ccc(OCCO)cc1)c1cc(C(=O)OC)ccc1OC	0.613	-1.03 (inactive)	-0.8 (inactive)	8.05 (active)	-0.499 (inactive)	0.156	0.0363	-0.453	0.886	0.803	0.564 (inactive)	-0.0378	24.5 (active)	7.58 (inactive)	2.3 (inactive)	1.48 (inactive)	0.376	-0.338 (inactive)	-0.759 (inactive)	-1.56
CCCCNC(=O)c1ccc(C#C[Si](C(C)C)(C(C)C)C(C)C)c(OC(C)=O)c1	0.268	-0.915 (inactive)	-0.084 (inactive)	0.223 (inactive)	0.184 (inactive)	1.04	-0.187	0.598	0.216	1.74	-0.52 (inactive)	-0.0518	0.964 (inactive)	0.272 (inactive)	0.551 (inactive)	0.158 (inactive)	0.152	1.26 (inactive)	0.355 (inactive)	0.458
C=C[C@H](C)[C@H](OC(=O)Nc1ccc(OC)cc1)c1ccc(OCCO)cc1	-0.423	-2.77 (inactive)	0.133 (inactive)	4.89 (inactive)	0.0618 (inactive)	-0.911	-0.314	0.763	0.0508	0.261	0.566 (inactive)	0.126	12.4 (active)	1.76 (inactive)	0.193 (inactive)	0.746 (inactive)	-0.196	-0.288 (inactive)	0.436 (inactive)	-2.19
COCCOC(=O)N1C(=O)[C@@]2(c3cc(C#CCNC(N)=O)ccc31)[C@H](c1ccc(OCCO)cc1)N1[C@H](c3ccccc3)[C@H](c3ccccc3)OC(=O)[C@H]1[C@@H]2C(=O)NC[C@H](O)c1ccccc1	0.423	-0.441 (inactive)	-0.498 (inactive)	-1.56 (inactive)	-0.567 (inactive)	0.904	0.111	0.367	0.792	1.27	0.402 (inactive)	0.119	1.65 (inactive)	1.1 (inactive)	0.624 (inactive)	0.457 (inactive)	-0.144	2.22 (inactive)	1.06 (inactive)	-0.137
COc1ccc(C#Cc2ccc3c(c2)[C@]2(C(=O)N3)[C@H](C(=O)N3CCCCCCC3)[C@H]3C(=O)O[C@H](c4ccccc4)[C@H](c4ccccc4)N3[C@@H]2c2ccc(O)cc2)cc1	0.696	-0.71 (inactive)	-0.768 (inactive)	0.0653 (inactive)	-0.202 (inactive)	0.627	0.939	0.589	1.42	1.6	-0.821 (inactive)	2.04	0.445 (inactive)	0.391 (inactive)	-0.562 (inactive)	0.271 (inactive)	-0.0624	0.697 (inactive)	0.174 (inactive)	0.00156
O=C(CS)NCCCCCCNC(=O)[C@@H]1C[C@@H]2C(=O)NCC(=O)N2[C@@H]1c1ccc(O)cc1	-0.101	-0.534 (inactive)	-1.26 (inactive)	-0.537 (inactive)	-1.57 (inactive)	-0.635	-0.293	0.397	-0.814	0.236	1.58 (inactive)	0.0341	2.54 (inactive)	-0.164 (inactive)	1.62 (inactive)	-1.41 (inactive)	2.85	0.266 (inactive)	0.147 (inactive)	1.51
COC(=O)[C@@]1(Cc2ccccc2)[C@H]2c3cc(C(=O)N(C)C)n(CCn4cc([N+](=O)[O-])nc4C)c3C[C@H]2CN1C(=O)c1ccccc1	0.192	-0.65 (inactive)	0.331 (inactive)	-0.379 (inactive)	1.45 (inactive)	0.287	-0.147	0.614	0.464	0.383	-0.566 (inactive)	0.0249	-0.25 (inactive)	-0.949 (inactive)	-0.513 (inactive)	-0.956 (inactive)	1.18	0.635 (inactive)	1.24 (inactive)	-1.65
